Data from the supplement of paper PMC11732987, “Enantioselective OTUD7B fragment discovery through chemoproteomics screening and high-throughput optimisation” (Communications Chemistry, 2025).

Columns and labels:
Assay in all cases: log2 ratio of Biotin-Ahx-Ub-VS probe labelling (fragment/DMSO); higher = less target engagement (more negative = stronger competition), active = hit call of the paper (q ≤ 0.05, log2 ratio ≤ -1)
Settings in all cases: compound concentration: 200 uM; treatment time: 3 h
[1] = biological target: T1, ALG13 (UniProt Q9NP73)
T1 sequence (whole entry): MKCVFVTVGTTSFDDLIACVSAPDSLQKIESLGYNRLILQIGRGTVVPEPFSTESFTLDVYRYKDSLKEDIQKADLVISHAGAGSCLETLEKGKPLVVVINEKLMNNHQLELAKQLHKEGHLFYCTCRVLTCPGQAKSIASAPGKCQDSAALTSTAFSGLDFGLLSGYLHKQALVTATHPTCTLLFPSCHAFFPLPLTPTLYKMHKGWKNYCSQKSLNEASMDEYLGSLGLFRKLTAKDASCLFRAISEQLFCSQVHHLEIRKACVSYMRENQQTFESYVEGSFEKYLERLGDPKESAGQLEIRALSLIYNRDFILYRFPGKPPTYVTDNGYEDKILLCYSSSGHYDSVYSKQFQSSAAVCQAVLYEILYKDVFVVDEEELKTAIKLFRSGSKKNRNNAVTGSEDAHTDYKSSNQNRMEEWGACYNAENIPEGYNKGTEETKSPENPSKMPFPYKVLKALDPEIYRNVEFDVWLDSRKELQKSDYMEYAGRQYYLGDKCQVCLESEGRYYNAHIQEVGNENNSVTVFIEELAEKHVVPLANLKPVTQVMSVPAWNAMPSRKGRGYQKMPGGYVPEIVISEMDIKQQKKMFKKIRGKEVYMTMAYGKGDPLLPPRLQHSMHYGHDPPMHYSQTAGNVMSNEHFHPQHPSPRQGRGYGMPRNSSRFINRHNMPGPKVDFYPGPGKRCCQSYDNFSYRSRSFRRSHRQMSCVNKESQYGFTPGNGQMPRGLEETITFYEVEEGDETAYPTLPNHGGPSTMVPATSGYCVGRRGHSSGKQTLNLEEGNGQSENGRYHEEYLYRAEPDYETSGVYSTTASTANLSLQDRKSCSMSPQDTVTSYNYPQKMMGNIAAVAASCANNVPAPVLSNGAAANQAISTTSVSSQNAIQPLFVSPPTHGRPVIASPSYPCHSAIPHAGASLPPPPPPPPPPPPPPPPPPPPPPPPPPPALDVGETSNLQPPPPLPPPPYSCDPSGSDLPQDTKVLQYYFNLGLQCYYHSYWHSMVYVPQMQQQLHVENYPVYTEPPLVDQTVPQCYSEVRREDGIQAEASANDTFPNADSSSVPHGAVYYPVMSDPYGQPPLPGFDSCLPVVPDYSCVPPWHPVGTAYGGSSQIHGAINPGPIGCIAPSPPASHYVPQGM
Method in brief: (§1)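 In triplicate, 495 µg of HEK293T lysate per sample was incubated with fragment at 200 µM or vehicle for 3 h. Biotin-Ahx-Ub-VS was then added to 0.5 µM final for 1 h, and labelled DUBs were captured with NeutrAvidin, digested with LysC and trypsin, and measured by diaPASEF LC-MS/MS. Data are average log2 fragment/vehicle ratios by unpaired t-test from global-median-normalised Spectronaut label-free quantities, restricted to proteins with ≥2 unique peptides.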

[2] = biological target: ATXN3 (UniProt P54252)
Method in brief: as §1

[3] = biological target: T2, BAP1 (UniProt Q92560)
T2 sequence (whole entry): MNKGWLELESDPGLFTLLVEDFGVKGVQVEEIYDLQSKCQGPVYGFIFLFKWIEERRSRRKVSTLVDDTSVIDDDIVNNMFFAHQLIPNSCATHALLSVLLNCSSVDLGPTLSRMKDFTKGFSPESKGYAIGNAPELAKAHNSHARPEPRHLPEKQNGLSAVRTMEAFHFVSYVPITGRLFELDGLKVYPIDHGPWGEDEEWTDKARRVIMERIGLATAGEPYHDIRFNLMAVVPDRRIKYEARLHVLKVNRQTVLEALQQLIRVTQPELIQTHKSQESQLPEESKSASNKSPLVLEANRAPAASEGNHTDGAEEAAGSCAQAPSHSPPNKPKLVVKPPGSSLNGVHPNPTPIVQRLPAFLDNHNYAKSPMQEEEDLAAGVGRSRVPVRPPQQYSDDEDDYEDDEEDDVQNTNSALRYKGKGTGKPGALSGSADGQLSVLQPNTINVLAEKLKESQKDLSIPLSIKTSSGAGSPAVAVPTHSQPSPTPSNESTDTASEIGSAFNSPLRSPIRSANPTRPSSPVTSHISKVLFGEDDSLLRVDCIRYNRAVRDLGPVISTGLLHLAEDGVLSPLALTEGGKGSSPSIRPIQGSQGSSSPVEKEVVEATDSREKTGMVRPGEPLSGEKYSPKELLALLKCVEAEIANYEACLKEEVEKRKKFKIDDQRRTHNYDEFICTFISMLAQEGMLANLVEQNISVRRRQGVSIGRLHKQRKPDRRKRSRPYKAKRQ
Method in brief: as §1

[4] = biological target: EIF3F (UniProt O00303)
Method in brief: as §1

[5] = biological target: EIF3H (UniProt O15372)
Method in brief: as §1

[6] = biological target: T3, FAM105A (UniProt Q9NUU6)
T3 sequence (whole entry): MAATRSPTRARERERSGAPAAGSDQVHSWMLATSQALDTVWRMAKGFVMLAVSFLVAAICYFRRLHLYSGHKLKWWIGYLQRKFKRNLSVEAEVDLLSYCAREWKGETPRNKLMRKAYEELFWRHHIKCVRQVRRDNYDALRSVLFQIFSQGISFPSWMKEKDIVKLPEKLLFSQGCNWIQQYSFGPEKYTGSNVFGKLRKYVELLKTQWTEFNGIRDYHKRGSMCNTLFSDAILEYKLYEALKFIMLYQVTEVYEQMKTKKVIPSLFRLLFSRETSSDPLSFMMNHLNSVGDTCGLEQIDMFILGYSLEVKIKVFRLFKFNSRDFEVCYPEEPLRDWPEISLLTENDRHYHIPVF
Method in brief: as §1

[7] = biological target: OTUB1 (UniProt Q96FW1)
Method in brief: as §1

[8] = biological target: T4, OTUD4 (UniProt Q01804)
T4 sequence (whole entry): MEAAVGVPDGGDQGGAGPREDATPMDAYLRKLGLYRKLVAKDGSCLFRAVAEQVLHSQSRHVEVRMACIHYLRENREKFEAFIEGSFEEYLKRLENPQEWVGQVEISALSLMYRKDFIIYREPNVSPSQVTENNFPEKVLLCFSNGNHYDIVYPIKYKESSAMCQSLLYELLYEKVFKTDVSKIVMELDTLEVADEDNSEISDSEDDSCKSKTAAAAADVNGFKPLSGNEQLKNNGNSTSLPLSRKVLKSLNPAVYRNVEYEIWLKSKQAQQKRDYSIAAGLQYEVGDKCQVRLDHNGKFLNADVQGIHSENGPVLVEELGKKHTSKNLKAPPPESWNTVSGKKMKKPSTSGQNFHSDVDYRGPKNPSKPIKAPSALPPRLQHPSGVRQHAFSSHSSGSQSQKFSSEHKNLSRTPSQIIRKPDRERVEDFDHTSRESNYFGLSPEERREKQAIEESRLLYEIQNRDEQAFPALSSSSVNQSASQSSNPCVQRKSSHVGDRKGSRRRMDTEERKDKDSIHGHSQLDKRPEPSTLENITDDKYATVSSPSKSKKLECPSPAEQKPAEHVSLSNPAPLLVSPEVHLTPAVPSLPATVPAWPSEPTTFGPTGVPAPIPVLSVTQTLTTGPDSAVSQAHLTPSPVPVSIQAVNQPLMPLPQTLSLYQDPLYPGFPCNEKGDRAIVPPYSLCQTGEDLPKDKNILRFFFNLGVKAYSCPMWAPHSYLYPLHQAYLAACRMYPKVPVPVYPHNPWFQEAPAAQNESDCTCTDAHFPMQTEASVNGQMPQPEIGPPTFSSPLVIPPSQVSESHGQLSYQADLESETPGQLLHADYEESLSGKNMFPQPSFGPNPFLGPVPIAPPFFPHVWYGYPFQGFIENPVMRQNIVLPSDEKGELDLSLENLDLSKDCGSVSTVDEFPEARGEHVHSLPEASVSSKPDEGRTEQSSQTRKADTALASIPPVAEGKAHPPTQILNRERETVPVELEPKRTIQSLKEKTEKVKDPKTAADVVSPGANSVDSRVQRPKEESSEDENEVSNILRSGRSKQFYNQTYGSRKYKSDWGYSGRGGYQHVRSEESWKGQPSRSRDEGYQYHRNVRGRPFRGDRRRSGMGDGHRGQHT
Method in brief: as §1

[9] = biological target: T5, OTUD5 (UniProt Q96G74)
T5 sequence (whole entry): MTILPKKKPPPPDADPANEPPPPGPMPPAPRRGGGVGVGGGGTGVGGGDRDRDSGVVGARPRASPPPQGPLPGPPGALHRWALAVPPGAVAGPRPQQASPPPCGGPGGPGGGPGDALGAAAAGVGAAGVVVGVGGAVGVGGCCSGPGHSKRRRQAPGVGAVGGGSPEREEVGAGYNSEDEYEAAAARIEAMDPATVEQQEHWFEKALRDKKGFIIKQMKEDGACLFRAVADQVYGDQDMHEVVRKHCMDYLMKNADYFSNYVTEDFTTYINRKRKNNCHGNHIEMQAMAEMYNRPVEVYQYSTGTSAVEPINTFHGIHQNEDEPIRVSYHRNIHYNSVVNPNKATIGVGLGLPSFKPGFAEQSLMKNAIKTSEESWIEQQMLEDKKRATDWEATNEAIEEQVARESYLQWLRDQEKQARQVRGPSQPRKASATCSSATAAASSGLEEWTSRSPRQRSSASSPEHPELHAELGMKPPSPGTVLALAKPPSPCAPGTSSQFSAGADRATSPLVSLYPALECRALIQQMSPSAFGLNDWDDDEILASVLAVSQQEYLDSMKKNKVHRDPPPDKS
Method in brief: as §1

Measured: log2 ratio of Biotin-Ahx-Ub-VS probe labelling

EIF3F, sequence (O00303 whole entry): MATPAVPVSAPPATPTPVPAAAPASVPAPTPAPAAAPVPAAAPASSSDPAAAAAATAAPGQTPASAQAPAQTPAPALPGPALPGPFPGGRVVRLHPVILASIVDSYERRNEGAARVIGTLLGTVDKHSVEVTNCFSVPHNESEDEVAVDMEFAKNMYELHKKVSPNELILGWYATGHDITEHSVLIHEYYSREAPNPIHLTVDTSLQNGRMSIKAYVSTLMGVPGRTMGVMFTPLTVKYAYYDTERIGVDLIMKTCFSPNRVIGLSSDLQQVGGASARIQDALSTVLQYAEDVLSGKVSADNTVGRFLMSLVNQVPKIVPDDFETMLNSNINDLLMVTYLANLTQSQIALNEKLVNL
EIF3H, sequence (O15372 whole entry): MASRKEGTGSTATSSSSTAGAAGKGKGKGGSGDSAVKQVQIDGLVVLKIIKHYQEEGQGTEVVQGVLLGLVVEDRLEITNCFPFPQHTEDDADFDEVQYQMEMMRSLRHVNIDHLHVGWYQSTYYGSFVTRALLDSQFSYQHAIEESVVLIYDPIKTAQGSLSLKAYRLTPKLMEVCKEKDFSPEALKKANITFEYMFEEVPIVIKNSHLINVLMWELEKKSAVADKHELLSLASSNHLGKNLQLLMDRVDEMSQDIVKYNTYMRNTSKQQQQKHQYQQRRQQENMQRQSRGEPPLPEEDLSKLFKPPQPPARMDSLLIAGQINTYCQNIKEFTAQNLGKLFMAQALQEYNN
ATXN3, sequence (P54252 whole entry): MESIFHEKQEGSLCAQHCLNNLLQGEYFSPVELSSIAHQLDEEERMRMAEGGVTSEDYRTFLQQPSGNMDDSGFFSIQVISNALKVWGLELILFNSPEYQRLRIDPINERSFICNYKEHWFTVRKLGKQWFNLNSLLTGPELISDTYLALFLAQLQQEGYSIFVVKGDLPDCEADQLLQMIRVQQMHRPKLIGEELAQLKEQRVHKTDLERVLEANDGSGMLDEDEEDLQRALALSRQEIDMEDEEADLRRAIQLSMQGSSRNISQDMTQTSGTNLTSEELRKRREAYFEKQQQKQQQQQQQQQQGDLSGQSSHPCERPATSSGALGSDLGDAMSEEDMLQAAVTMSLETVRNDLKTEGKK
OTUB1, sequence (Q96FW1 whole entry): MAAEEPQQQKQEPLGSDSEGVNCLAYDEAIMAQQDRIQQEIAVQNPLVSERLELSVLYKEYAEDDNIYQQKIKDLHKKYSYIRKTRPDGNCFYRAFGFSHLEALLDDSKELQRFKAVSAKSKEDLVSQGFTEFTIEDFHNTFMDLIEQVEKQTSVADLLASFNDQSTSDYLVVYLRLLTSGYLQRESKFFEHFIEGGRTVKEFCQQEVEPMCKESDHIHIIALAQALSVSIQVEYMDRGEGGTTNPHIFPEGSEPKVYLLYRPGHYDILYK

Cl.O=C(CCl)NCc1ccnc(Oc2ccccc2F)c1
active: [3] -3.99
inactive: [1] 0.177 | [2] -0.51 | [4] -0.072 | [5] -0.589 | [6] -0.0684 | [7] -0.232 | [8] -0.244 | [9] -0.524
